# Measurements reported in article PMC4336329 (PLoS ONE, 2015).
# In all, about 310,000 compounds went through this assay and about 14,000 (4.5%) showed an effect of 50% or more. The effect is printed as a negative number. For the sample, strong results were picked, then their nearest neighbours and some compounds at random.
# Target: human ether-à-go-go-related gene (hERG) potassium channel (human, UniProt Q12809)
# Experiment: primary screen, population patch clamp on CHO cells stably expressing hERG; higher = less effect of the substance
# 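Further: peak tail current of the secondary pulse compared with the same well before compound.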
# Sequence of human ether-à-go-go-related gene (hERG) potassium channel (Q12809 whole entry, looked up): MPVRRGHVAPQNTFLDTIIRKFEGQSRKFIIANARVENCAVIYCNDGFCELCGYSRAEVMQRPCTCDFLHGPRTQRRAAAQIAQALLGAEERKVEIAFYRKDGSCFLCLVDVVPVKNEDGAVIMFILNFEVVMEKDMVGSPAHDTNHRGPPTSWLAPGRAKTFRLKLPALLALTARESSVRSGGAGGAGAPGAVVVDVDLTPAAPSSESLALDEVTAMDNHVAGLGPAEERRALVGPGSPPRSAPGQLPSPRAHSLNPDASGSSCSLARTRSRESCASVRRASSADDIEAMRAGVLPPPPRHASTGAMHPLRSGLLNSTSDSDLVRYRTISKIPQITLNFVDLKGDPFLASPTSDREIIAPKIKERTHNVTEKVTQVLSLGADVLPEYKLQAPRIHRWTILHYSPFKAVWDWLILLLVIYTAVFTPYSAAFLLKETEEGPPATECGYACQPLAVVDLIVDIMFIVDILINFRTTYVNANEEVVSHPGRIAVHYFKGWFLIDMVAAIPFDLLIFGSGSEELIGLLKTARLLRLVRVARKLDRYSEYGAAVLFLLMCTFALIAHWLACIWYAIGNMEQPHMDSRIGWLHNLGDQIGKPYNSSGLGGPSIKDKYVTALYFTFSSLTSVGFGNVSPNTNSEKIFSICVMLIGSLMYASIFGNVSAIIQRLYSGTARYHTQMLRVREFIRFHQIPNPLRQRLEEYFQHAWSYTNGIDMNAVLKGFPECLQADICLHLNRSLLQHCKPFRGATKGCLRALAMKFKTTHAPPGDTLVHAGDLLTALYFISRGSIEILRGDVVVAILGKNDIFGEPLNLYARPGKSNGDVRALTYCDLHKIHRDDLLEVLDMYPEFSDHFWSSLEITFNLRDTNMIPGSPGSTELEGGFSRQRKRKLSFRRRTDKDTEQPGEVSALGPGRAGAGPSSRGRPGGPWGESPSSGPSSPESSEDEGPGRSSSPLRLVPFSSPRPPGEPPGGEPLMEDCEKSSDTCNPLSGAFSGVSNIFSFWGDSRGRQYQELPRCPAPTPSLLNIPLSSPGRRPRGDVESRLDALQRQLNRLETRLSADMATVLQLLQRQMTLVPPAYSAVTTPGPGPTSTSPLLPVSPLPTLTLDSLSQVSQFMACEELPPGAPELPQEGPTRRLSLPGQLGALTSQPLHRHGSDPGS
row,SMILES,"hERG current change (%, negative = inhibition) at 10uM [%]"
1,O=C(NCc1ccco1)C1CC(=O)N(c2ccc(O)cc2)C1 (stereo not shown),-10.2
2,Cc1ccc(SCC(=O)OC(C)C(=O)NCc2ccccc2)cc1 (stereo not shown),-1.8
3,Cc1ccc(NC(=O)CN(C)C(=O)CSc2nc3ccccc3c(=O)n2Cc2ccco2)cc1,-71.1
4,CCC(=O)N1CCN(c2ccc(Cl)cc2NC(=O)c2ccc([N+](=O)[O-])o2)CC1,-21
5,Cc1cc(C)c2nc(N(CCCN(C)C)C(=O)c3ccc4c(c3)CCCC4)sc2c1.Cl,-3.72
6,Cl.OC(COCc1ccccc1)CN1CCN(Cc2ccc3c(c2)OCO3)CC1 (stereo not shown),-45
7,COc1ccc(/C=C/C(=O)C2CC2)cc1Cn1nc(C)c([N+](=O)[O-])c1C,-14.6
8,CCN(CC)CCCNC(=O)c1cc(-c2ccc(O)cc2)on1,-37.3
9,COc1ccc(N(CC(O)Cn2c3ccccc3c3ccccc32)S(=O)(=O)c2ccccc2)cc1 (stereo not shown),3.8
10,CCN(CC)CCN1C(=O)C2C3c4ccccc4C(c4ccccc43)C2C1=O (stereo not shown),-2.51
11,COc1ccc(N(C2CSC2)S(=O)(=O)c2ccccc2)cc1,8.52
12,CC(C)CC(C(=O)NC(=O)NCc1ccccc1)N1C(=O)c2ccccc2C1=O (stereo not shown),8.22
13,COCC1CCN(Cc2nc(-c3ccc4c(c3)OCO4)no2)C1 (stereo not shown),-17.1
14,Cc1ccc(NC(=O)Nc2c(Cl)cccc2Cl)cn1,14
15,COc1ccc(C(CCNCc2ccccc2F)c2ccc(F)cc2)cc1 (stereo not shown),-75.5
16,COc1ccccc1NC(=O)c1ccc2c(c1)C(=O)N(c1ccccc1OC)C2=O,5.55
17,CCn1cc(CN2CCN(Cc3ccsc3)C(CCO)C2)cn1 (stereo not shown),-3.26
18,O=C(Nc1ccc(N2CCOCC2)cc1N1CCOCC1)c1ccc([N+](=O)[O-])cc1,2.51
19,CC1(C)Cc2cccc(OCC(=O)N3CCN(c4cccc(Cl)c4)CC3)c2O1,-4.1
20,Cc1ccc(C(CC(=O)N2CCCC2)c2ccccc2)c(O)c1 (stereo not shown),4.04
21,CN(C)CCNc1nc(-c2ccccc2)c2c(c1C#N)CC(C)(C)OC2,-42.4
22,CC(=O)Nc1ccc2c(c1)C(=O)N(c1cccc3ccccc13)C2=O,-9.32
23,CCCCCCCCC[n+]1cccc2c3ccccc3ccc21.[Br-],-84.8
24,OC(COc1ccc(Cl)cc1Cl)Cn1ccnc1 (stereo not shown),9.67

row,SMILES,"hERG current change (%, negative = inhibition) at 10uM [%]"
1,CC(NCC1(N2CCOCC2)CCCCC1)C(=O)Nc1ccc(Cl)cc1Cl.O=C(O)C(=O)O (stereo not shown),-74.6
2,COC(=O)c1c(NC(=O)CCS(=O)(=O)c2ccccc2)sc2c1CCN(C)C2.Cl,-48
3,CC(=O)NCCC(=O)Nc1cc(S(=O)(=O)N2CCCCC2)ccc1Oc1ccccc1,-64.9
4,Cc1cc2cc(CCNC(=O)c3ccc(S(=O)(=O)N4CCOCC4)cc3)c(=O)[nH]c2cc1C,6.3
5,OCCN1CCN(c2ncnc3scc(-c4ccc(F)cc4)c23)CC1,-22.1
6,CC1CCN(CCNC(=O)C2CCCN(c3ncnc4c3nc3n4CCCCC3)C2)CC1 (stereo not shown),12.5
7,CCOC(=O)[C@H]1[C@H]2COc3ccc(Cl)cc3[C@@H]2N2C(=O)c3cc(C)ccc3NC(=O)[C@@]12C,5.63
8,CC1CCN(c2nc(-c3ccc(F)cc3)cc(C(F)(F)F)n2)CC1,15.6
9,CN(C)S(=O)(=O)N1CCC(C(=O)O)(c2ccccc2)CC1,18.7
10,Cc1ccc(S(=O)(=O)Nc2cc(C(=O)N3CCOCC3)ccc2N2CCCCC2)cc1,-20.5
11,Cc1ccc(S(=O)(=O)N2CCN(CC(=O)N/N=C\c3ccccn3)CC2)cc1,-36.3
12,COc1ccc(S(=O)(=O)NCc2cccnc2)cc1NC(=O)c1ccc(Cl)cc1,-52.2
13,CC(CCc1ccccc1)NC(=O)C1CCCN(c2nnc(-n3cccc3)s2)C1 (stereo not shown),-11.2
14,Cc1csc(-c2coc3cc(O)cc(C)c3c2=O)n1,2.27
15,CCN(CC(=O)NCc1cccs1)C(=O)/C=C/c1cccc(Br)c1,-66.8
16,CCCn1c(C)cc(C(=O)CSc2nc3nc(C)cc(C)n3n2)c1C,6.97
17,CCN1C(=O)C(=C2C=C(C)N(Cc3ccco3)C(C)=C2)C(=O)N(CC)C1=S,-35
18,CC(O)C(=O)O.COc1ccc(CN(CC(O)COc2cccc3[nH]cc(C)c23)C(C)(C)C)cc1 (stereo not shown),-60.6
19,Cc1ccc2nc(-c3cccnc3)c(NC3CCCC3)n2c1,-19.7
20,CCCOc1ccc(OCCCCNC(C)CC)cc1.O=C(O)C(=O)O (stereo not shown),-18.9
21,Nc1ccc(NC(=O)c2ccco2)c(Cl)c1,12.9
22,COc1ccc(NC(=O)CN2CCCC2)cc1,15.7
23,COc1cccc(CN2CCc3ccc(NC(=O)CCc4ccc(C)cc4)cc3C2)c1O,-52.2
24,O=C(/C=C/c1cn(CC(O)CN2CCCCCC2)c2ccccc12)c1cccs1 (stereo not shown),-75.2

row,SMILES,"hERG current change (%, negative = inhibition) at 10uM [%]"
1,COC(=O)c1cnc(SCc2ccc([N+](=O)[O-])cc2)n1C,-32
2,COc1cc(/C=N/NC(=O)CCN2CCN(C(c3ccccc3)c3ccccc3)CC2)ccc1O,-78.7
3,O=[N+]([O-])C(=C1Nc2ccccc2N1)/C(Cl)=C(/Cl)Br,19.8
4,COc1ccc(NC(C)=O)cc1NC(=O)CSc1nnc(-c2ccccn2)n1C,-7.69
5,C=CCOc1ccccc1CNCCNC(=O)c1nonc1N.Cl,-22.8
6,COc1ccc(C(=O)c2nc3ccccc3n2C(C)C)cc1OC,-16.5
7,NC(=O)NC(=O)C(c1ccccc1)N1CCN(S(=O)(=O)Cc2ccccc2)CC1 (stereo not shown),-18.9
8,CN(c1ccc(OCC(=O)N2CCN(C/C=C/c3ccccc3)CC2)cc1)S(=O)(=O)c1cccs1.Cl,-30.6
9,CC(NC(=O)c1ccccc1[N+](=O)[O-])C1CC2CCC1C2 (stereo not shown),5.96
10,COc1ccc(N2CCN(c3ccc([N+](=O)[O-])cc3Cl)CC2)cc1,-12.1
11,COc1ccc(C(C(=O)NCc2ccc(F)cc2)N(Cc2cccnc2)C(=O)c2snc(C(N)=O)c2N)cc1 (stereo not shown),-62
12,Cc1ccc(-c2csc3ncnc(N4CCN(c5ccccc5O)CC4)c23)cc1,25.8
13,CCc1nnc(NC(=O)CSc2ncc(-c3ccccc3)[nH]2)s1,2.52
14,CCOC(=O)C1CCN(C(=O)C2CCC(=O)N(CC3CCCCC3)C2)CC1 (stereo not shown),0.313
15,CCN(CC)CCNc1ncnc2c1sc1nc(N3CCCC3)c3c(c12)CC(C)(C)OC3,-65.5
16,CC1(C)CC(=O)C(CC(=O)N2CCC(Cc3ccccc3)CC2)C(=O)C1,34.8
17,COc1cc(Cl)c(C)cc1NC(=O)CSc1nnc(-c2ccco2)n1CC(C)C,-62.1
18,COc1ccc(N2CC(C(=O)NC3CC(C)(C)NC(C)(C)C3)CC2=O)cc1 (stereo not shown),-2.68
19,O=C(c1ccco1)N1N=C(c2ccc3nccnc3c2)CC1c1ccccc1 (stereo not shown),-22.3
20,O=C(c1cc(COc2ccc(F)cc2Cl)on1)N(CCO)Cc1cccs1,-31.6
21,CCOc1ccc(NC(=O)CN2CCN(CC(=O)Nc3ccc(F)cc3)CC2)cc1,-77.2
22,COC(=O)C(CC(C)C)NC(=O)CNC(=O)c1ccccc1C (stereo not shown),3.34
23,CCCn1c(Cc2ccccc2)nnc1SCC(=O)N1CCOCC1,16.7
24,CCOC(=O)N1CCC(N2Cc3cccc(C(=O)Nc4ccc(OC)c(OC)c4)c3C2=O)CC1,-9.58

row,SMILES,"hERG current change (%, negative = inhibition) at 10uM [%]"
1,O=C(NCCOc1ccccc1)C1CCC(=O)N(CCc2ccccn2)C1 (stereo not shown),-11.9
2,Cc1nc2nc(-c3ccccc3)[nH]n2c(=O)c1C,-3.77
3,COC(=O)Cc1c(O)ccn(CCc2ccccc2)c1=O,51.2
4,O=C(NC(Cc1ccccc1)c1ccc2c(c1)OCCCO2)c1ccccc1 (stereo not shown),19.1
5,CC(C)(C)c1ccc(C(=O)NCCC(=O)N2CCCC2)cc1,16.4
6,COc1ccccc1NC(=O)N1CCN(c2cc(-c3ccccc3)nc3ncnn23)CC1,-68.3
7,NC(=O)c1ccc(SCC(=O)OCC(=O)N2CCN(C(=O)c3ccco3)CC2)c([N+](=O)[O-])c1,23.3
8,COc1ccccc1C1CC(c2cccs2)=Nc2ccccc2S1 (stereo not shown),14.4
9,CCO.Cc1nn(-c2ccccn2)c2c1C(c1ccsc1)C1=C(CCCC1=O)N2 (stereo not shown),-16.1
10,CC(C)CCNC(=O)C(c1ccncc1)N(CC1CCCO1)C(=O)Cn1nnc(-c2ccc(F)cc2)n1 (stereo not shown),-64.8
11,Cc1ccc(-n2c(=O)c3sccc3n(CC(=O)NC3CCCCC3)c2=O)cc1,9.86
12,O=c1c2c3nc4ccccc4nc3n(CC3CCCO3)c2ncn1CCc1ccccc1 (stereo not shown),-5.67
13,N#Cc1c(NC(=O)CSc2ncccn2)oc(-c2ccccc2)c1-c1ccccc1,25.2
14,O=C(c1ccc(Cl)cc1Cl)c1ncc(C(F)(F)F)cc1Cl,-10.1
15,CCOc1ccccc1CNC(=O)c1ccc(Sc2ccc(Cl)cc2)c(NC(C)=O)c1,-19.4
16,Cc1ccc(CNC(=O)C2CCC(=O)N(CCc3ccccc3)C2)s1 (stereo not shown),-25.7
17,Cc1ccc(NC(=O)C(c2ccccc2)N2CCN(CC(=O)N3CCOCC3)CC2)cc1Cl (stereo not shown),-67.4
18,Cc1cccc(-n2ncc3c(NCCCn4ccnc4)ncnc32)c1,-16.5
19,CCOC(=O)c1cc([N+](=O)[O-])sc1N,2.1
20,N#Cc1ccsc1NC(=O)C1CCN(C(=O)c2ccc(Cl)cc2)CC1,-73.2
21,O=C(NCCc1ccc(Cl)cc1)C1CC(=O)N(CCc2ccccc2)C1 (stereo not shown),-62
22,COc1ccc(NC(=O)C2CCCN(c3nccc(C)n3)C2)cc1 (stereo not shown),-3.13
